Measurements published in PubChem BioAssay (NCI).
Compounds without any hit were thinned out: in the full panel of roughly 79,000, 15% have a hit. No stated cut-off is given here; in the data, active means growth inhibition above about 70%; inactive means the rest.

Experiments:
[1] = NCI Yeast Anticancer Drug Screen. Data for the rad50 strain (AID 155);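 further: 0% = growth of vehicle-only cultures of the same strain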; details: S. cerevisiae rad50 strain growth inhibition; at 50.0 µM; stronger effect = higher value
Method in brief: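 A DNA repair-deficient yeast mutant serves as the test organism; compound-induced growth inhibition is calculated against vehicle-treated cells.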

[2] = NCI Yeast Anticancer Drug Screen. Data for the mec2-1 strain (AID 157); details: S. cerevisiae mec2-1 strain, at 50.0 µM, stronger effect = higher value
Method in brief: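 Vehicle-treated cultures served as reference for growth inhibition of compound-exposed mec2-1 yeast.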

[3] = NCI Yeast Anticancer Drug Screen. Data for the cln2 rad14 strain (AID 165);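 further: 0% = growth equal to vehicle treated cultures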; details: S. cerevisiae cln2 rad14 strain, at 50.0 µM, stronger effect = higher value
Method in brief: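 Each compound was tested on cln2 rad14 yeast. Inhibition of growth was calculated against vehicle-exposed controls.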

[4] = NCI Yeast Anticancer Drug Screen. Data for the bub3 strain (AID 167); details: S. cerevisiae bub3 mutant strain, at 50.0 µM, stronger effect = higher value
Method in brief: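 Inhibition values come from growth of compound-treated mutant yeast normalised to vehicle-treated controls.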

[5] = NCI Yeast Anticancer Drug Screen. Data for the mlh1 rad18 strain (AID 175); details: S. cerevisiae mlh1 rad18 strain growth inhibition; at 50.0 µM; stronger effect = higher value
Method in brief: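 Vehicle-treated cultures served as the reference for growth inhibition in a yeast strain carrying DNA damage repair alterations exposed to each compound.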

[6] = NCI Yeast Anticancer Drug Screen. Data for the sgs1 mgt1 strain (AID 161);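 further: 0% = growth of cultures given vehicle only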; details: S. cerevisiae sgs1 mgt1 strain, at 50.0 µM, stronger effect = higher value
Method in brief: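 Genetically altered yeast, compound exposure, growth inhibition relative to vehicle.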

Measured: growth inhibition

O=C(O)CSCSCC(=O)O
inactive: [1] 1.45% | [2] -26.4% | [3] 20.2% | [4] 4.8% | [5] 3.1%

COc1ccc(/C=C/c2cccc[n+]2C)cc1
inactive: [1] 1.35% | [2] 1.3% | [3] 0.55% | [4] -9.9% | [5] -11.2%

CCCCOC(OCCCC)c1ccccc1
inactive: [1] -26.5% | [2] -9.5% | [3] -18.6% | [4] -1.8% | [5] 12.2%

COC(=O)c1cccnc1
inactive: [1] 6.65% | [2] -3.85% | [3] 7.2% | [5] -1.2%

CC(C(=O)O)(C1CCCCC1)C1(O)CCCCC1 (stereo unspecified)
inactive: [1] 29.8% | [2] 45.5% | [3] 59.5% | [4] 62.5% | [5] 29.5%

c1cc[n+](C2c3ccccc3C([n+]3ccccc3)c3ccccc32)cc1 (stereo unspecified)
inactive: [1] 25.2% | [2] 18.8% | [3] -23.9% | [4] 28% | [5] 41.5%

CCOC(=O)CSc1c([N+](=O)[O-])ncn1C
inactive: [1] 4.9% | [2] 0.5% | [3] 17.3% | [4] 8.75% | [5] -10.4%

O=C(Cc1ccccc1)Cc1ccccc1
inactive: [1] -1.55% | [2] -5% | [3] -3.3% | [4] -8.65% | [5] 13.6%

CC(C)C(C#N)(C(C)C)C(C)C
inactive: [1] 23.3% | [2] 15.4% | [3] -29.6% | [4] -1.95% | [5] 22.4%

COC(=O)C(C)Oc1ccc(OC#N)cc1 (stereo unspecified)
inactive: [1] -21.3% | [2] -14.1% | [3] -3% | [4] 6.25% | [5] 23.5%

O=c1cc2oc3cc(O)c(O)cc3c(-c3ccccc3O)c-2cc1O
inactive: [1] 26.1% | [2] 2.25% | [4] 41% | [5] 26.4%

O=C1c2ccccc2C(=O)N1OCc1ccccc1
inactive: [1] -18.1% | [2] -30.6% | [6] -14.4% | [4] -20% | [5] -32.7%

COC1=CC(=O)c2nc(Cl)ccc2C1=O
inactive: [1] 29% | [2] 9.95% | [3] -1% | [4] 11.8% | [5] 24.6%

Oc1ccccc1-c1nnco1
inactive: [1] -1.9% | [2] -13.8% | [3] 4.35% | [4] -2.15% | [5] -8.7%

CCOC(=O)C(=O)C=P(c1ccccc1)(c1ccccc1)c1ccccc1
inactive: [1] -29.5% | [2] -22.4% | [3] -8.9% | [4] -40.9% | [5] -24.2%

COc1ccccc1N=Nc1c(O)ccc2cc(S(=O)(=O)O)ccc12
inactive: [1] -14.7% | [2] 6.9% | [3] 9.95% | [4] -2.75% | [5] -13.2%

O=[N+]([O-])c1ccc(-c2noc(-c3cccs3)n2)cc1
inactive: [1] -3.2% | [2] -31.9% | [4] 10.7%

COc1nc(N)nc2c1ncn2C1OC(CO)CC1O (stereo unspecified)
inactive: [1] 13.4% | [2] -3.2% | [3] 10.9% | [4] 0.55% | [5] 25.8%

Nc1ccc(CC(=O)O)c(N)c1
inactive: [1] 0.55% | [2] -7.8% | [3] -6.25% | [4] 4.6% | [5] -0.4%

CCOC(=O)c1cc2cccc(OC)c2oc1=O
inactive: [1] 6.15% | [2] 3.45% | [3] -4.75% | [4] 12.8% | [5] -0.2%

OC(c1ccccn1)C(O)c1ccccn1 (stereo unspecified)
inactive: [1] -2.55% | [2] -4.45% | [3] -9% | [4] -5.6% | [5] 3.2%

CCOC(=O)Nc1nn[nH]n1
inactive: [1] 7.75% | [2] 1.35% | [3] 4.15% | [4] -4.95% | [5] 3.65%

O=C(O)c1cccc([N+](=O)[O-])c1O
inactive: [1] -41.4% | [2] 1.35% | [3] -0.7% | [5] 14.4%

Cc1cc(=O)[nH]c(NN=C2CCCC2)n1
inactive: [1] -27.9% | [2] -52.5% | [3] -2.6% | [4] -33.5% | [5] -27.1%

CCOC(=O)C(O)C(O)C(=O)OCC (stereo unspecified)
inactive: [1] 21.4% | [2] -15.8% | [3] -16.7% | [4] -2.85% | [5] 7.85%

O=C(O)CCCc1ccccc1
inactive: [1] 5.1% | [2] -6.2% | [3] -7.65% | [4] 6% | [5] 11.3%

CC(C)OC(C(=O)O)c1ccccc1 (stereo unspecified)
inactive: [2] 2.2%

CC1(C)OC(=O)C(c2ccsc2)C(=O)O1
inactive: [2] -9.35%

Cn1cnc2nc(Cl)nc(Cl)c21
inactive: [2] 23% | [6] 10.7% | [3] -0.05% | [4] 27.1% | [5] 11.2%

CC1OC(Oc2c(-c3ccc(O)c(O)c3)oc3cc(O)cc(O)c3c2=O)C(O)C(O)C1O (stereo unspecified)
inactive: [2] -8.25% | [6] 14.2% | [3] 8.6% | [4] 20.9% | [5] 38.4%

COc1ccc(/C(C#N)=C2C=C/C(=N/O)c3ccccc3\2)cc1
inactive: [2] 14.6% | [6] 8.75% | [3] -22.2% | [4] 9.25%

COC(=O)Nc1nc2ccc(C(=O)c3cccs3)cc2[nH]1
inactive: [2] 33.4% | [6] 17.5% | [3] -35% | [4] 24.4% | [5] 19%

C=CC(=O)OCCCCCCCC
inactive: [2] -14.3% | [6] -29.4% | [3] -34.5% | [4] 2.4% | [5] 2.85%
